Over roughly 140,000 sequences, “enrichment ratio after two sorts for PhoP signalling” has its median near 0; the highest 2% begin near 11. For the sample, the highest values were picked, then their nearest neighbours and some sequences at random.
B1: PhoQ; a variant is named by its letters at X, in order, P23837 (parent)
chain: MKKLLRLFFPLSLRVRFLLATAAVVLVLSLAYGMVALIGYSVSFDKTTFRLLRGESNLFYTLAKWENNKLHVELPENIDKQSPTMTLIYDENGQLLWAQRDVPWLMKMIQPDWLKSNGFHEIEADVNDTSLLLSGDHSIQQQLQEVREDDDDAEMTHSVAVNVYPATSRMPKLTIVVVDTIPVELKSSYMVWSWFIYVLSANLLLVIPLLWVAAWWSLRPIEALAKEVRELEEHNRELLNPATTRELTSLVRNLNRLLKSERERYDKYRTTLTDLTHSLKTPLXXLQXXLRSLRSEKMSVSDAEPVMLEQISRISQQIGYYLHRASMRGGTLLSRELHPVAPLLDNLTSALNKVYQRKGVNISLDISPEISFVGEQNDFVEVMGNVLDNACKYCLEFVEISARQTDEHLYIVVEDDGPGIPLSKREVIFDRGQRVDTLRPGQGVGLAVAREITEQYEGKIVAGESMLGGARMEVIFGRQHSAPKDE

Variants of: B1
Test: enrichment ratio after two sorts for PhoP signalling (ratio (wild type AVST 3.29)); higher = more functional
Settings: with PhoP (E. coli)
In the case of REDA, the enrichment ratio is reported as ≤ 0.25. With PAGC the enrichment ratio was ≤ 0.25. YDLP was tested, and the enrichment ratio was ≤ 0.25. In the case of IRNP, the enrichment ratio is reported as ≤ 0.25. Work on DPYV yielded an enrichment ratio of 2.59. In the case of EAKL, the enrichment ratio is reported as ≤ 0.25. For VTTS, the enrichment ratio was ≤ 0.25. SCMM was tested, and the enrichment ratio was 14.4. For VTGM, the enrichment ratio was ≤ 0.25. YERM was tested, and the enrichment ratio was ≤ 0.25. NRMM was tested, and the enrichment ratio was ≤ 0.25. In the case of YEGM, the enrichment ratio is reported as ≤ 0.25. With YSWM the enrichment ratio was ≤ 0.25. With SLMM the enrichment ratio was 5.51. Work on YEMM yielded an enrichment ratio of 16.1. With KCMM the enrichment ratio was ≤ 0.25. Variant VTTM has an enrichment ratio of 16.4. In the case of YSMM, the enrichment ratio is reported as 14.3. With RADI the enrichment ratio was ≤ 0.25. With MQSS the enrichment ratio was ≤ 0.25. NLSW was tested, and the enrichment ratio was ≤ 0.25. For FRTV, the enrichment ratio was ≤ 0.25. For NQTP, the enrichment ratio was ≤ 0.25. For GFHH, the enrichment ratio was ≤ 0.25. In the case of SQRD, the enrichment ratio is reported as ≤ 0.25. VHHE was tested, and the enrichment ratio was ≤ 0.25. TCMM gave an enrichment ratio of 11.8. Work on GYMM yielded an enrichment ratio of 0.253. For VTPM, the enrichment ratio was ≤ 0.25. In the case of YEMV, the enrichment ratio is reported as 2.64. With YEMW the enrichment ratio was ≤ 0.25. TYMM showed an enrichment ratio of 2.16. YEMS gave an enrichment ratio of 14.7. Variant GTMM has an enrichment ratio of 5.34. With GQMM the enrichment ratio was 11.4. VTMM was tested, and the enrichment ratio was 12.1. Variant VCMM has an enrichment ratio of 2.29. With VYMM the enrichment ratio was ≤ 0.25. Work on ILAT yielded an enrichment ratio of 0.361. With HVDN the enrichment ratio was ≤ 0.25. In the case of TLEY, the enrichment ratio is reported as ≤ 0.25. With KMTV the enrichment ratio was ≤ 0.25. In the case of FPHD, the enrichment ratio is reported as ≤ 0.25. In the case of WHGQ, the enrichment ratio is reported as ≤ 0.25. SKMM gave an enrichment ratio of 24.1. In the case of FCMM, the enrichment ratio is reported as 8.52. QGMM showed an enrichment ratio of 31.6. With MDMM the enrichment ratio was ≤ 0.25. Work on TSMM yielded an enrichment ratio of 21.5. MCMM gave an enrichment ratio of 11.9. In the case of KSMM, the enrichment ratio is reported as ≤ 0.25. For NSMM, the enrichment ratio was 1.7. FFMM was tested, and the enrichment ratio was ≤ 0.25. For QTMM, the enrichment ratio was ≤ 0.25. SKMG showed an enrichment ratio of 3.1. In the case of QLQK, the enrichment ratio is reported as ≤ 0.25. For TKIP, the enrichment ratio was ≤ 0.25. ELAY was tested, and the enrichment ratio was ≤ 0.25. NETK was tested, and the enrichment ratio was ≤ 0.25. With MVNN the enrichment ratio was ≤ 0.25. In the case of RGIV, the enrichment ratio is reported as ≤ 0.25. With SFSE the enrichment ratio was ≤ 0.25. In the case of ETYT, the enrichment ratio is reported as ≤ 0.25. MTEV was tested, and the enrichment ratio was ≤ 0.25. VHMG was tested, and the enrichment ratio was ≤ 0.25. FGGM was tested, and the enrichment ratio was ≤ 0.25. LSMM was tested, and the enrichment ratio was 12.4. FGMM was tested, and the enrichment ratio was 18.1. LSWM showed an enrichment ratio of 2.98. In the case of LNMM, the enrichment ratio is reported as 1.77. For FGWM, the enrichment ratio was ≤ 0.25. In the case of LWMM, the enrichment ratio is reported as ≤ 0.25. In the case of NNMM, the enrichment ratio is reported as 17.4. NNRM was tested, and the enrichment ratio was ≤ 0.25. In the case of DRPI, the enrichment ratio is reported as ≤ 0.25. With ETGL the enrichment ratio was ≤ 0.25. YNMN was tested, and the enrichment ratio was ≤ 0.25. For ICFY, the enrichment ratio was ≤ 0.25. DNHD was tested, and the enrichment ratio was ≤ 0.25. With PFKT the enrichment ratio was ≤ 0.25. For QPNP, the enrichment ratio was ≤ 0.25. PFSV was tested, and the enrichment ratio was ≤ 0.25. For NIRV, the enrichment ratio was ≤ 0.25. ALVE was tested, and the enrichment ratio was ≤ 0.25. For LLCQ, the enrichment ratio was ≤ 0.25. ALCE gave an enrichment ratio of 16.1. In the case of ALQP, the enrichment ratio is reported as ≤ 0.25. Variant ALCI has an enrichment ratio of 9.33. Work on ALCQ yielded an enrichment ratio of 13.8. In the case of FDQC, the enrichment ratio is reported as ≤ 0.25. HRRK was tested, and the enrichment ratio was ≤ 0.25. For GSPQ, the enrichment ratio was ≤ 0.25. QQFA was tested, and the enrichment ratio was ≤ 0.25. In the case of QQFG, the enrichment ratio is reported as 20.2. Variant QEFG has an enrichment ratio of 30.8. In the case of QRFG, the enrichment ratio is reported as ≤ 0.25. With QKFG the enrichment ratio was ≤ 0.25. WQFG was tested, and the enrichment ratio was ≤ 0.25. For YSKV, the enrichment ratio was ≤ 0.25. For PITH, the enrichment ratio was ≤ 0.25. With YICL the enrichment ratio was 3.21. For AEFT, the enrichment ratio was 6.27. Work on AEYT yielded an enrichment ratio of 2.16. Variant AEVT has an enrichment ratio of 15.3. AEAV showed an enrichment ratio of 15.8. AEEV was tested, and the enrichment ratio was 2.19. AAAL gave an enrichment ratio of 4.97. ADAL was tested, and the enrichment ratio was ≤ 0.25. In the case of AEAL, the enrichment ratio is reported as 18.2. With AEAT the enrichment ratio was 47.1. Work on AENT yielded an enrichment ratio of 10.7. For AEYV, the enrichment ratio was ≤ 0.25. AELT showed an enrichment ratio of 6.58. With FMVL the enrichment ratio was ≤ 0.25. For SFSW, the enrichment ratio was ≤ 0.25. TSQR was tested, and the enrichment ratio was ≤ 0.25. MHEF was tested, and the enrichment ratio was ≤ 0.25. In the case of INEK, the enrichment ratio is reported as ≤ 0.25. HTRD was tested, and the enrichment ratio was ≤ 0.25. In the case of IMKH, the enrichment ratio is reported as ≤ 0.25. For GQND, the enrichment ratio was ≤ 0.25. FWMY was tested, and the enrichment ratio was ≤ 0.25. RETL was tested, and the enrichment ratio was ≤ 0.25. In the case of VEGG, the enrichment ratio is reported as ≤ 0.25. In the case of ECSV, the enrichment ratio is reported as ≤ 0.25. For IAKM, the enrichment ratio was ≤ 0.25. Variant AEAG has an enrichment ratio of 7.71. For AQQY, the enrichment ratio was ≤ 0.25. Variant AEAM has an enrichment ratio of 5.95. For ARST, the enrichment ratio was ≤ 0.25. With ANIY the enrichment ratio was 0.312. AEAS was tested, and the enrichment ratio was 21.3. Variant AQST has an enrichment ratio of 5.3. Variant AEQY has an enrichment ratio of 17.1. With AEST the enrichment ratio was 18.4. Variant AEIY has an enrichment ratio of 14.8. With AEQP the enrichment ratio was ≤ 0.25. ADIY was tested, and the enrichment ratio was ≤ 0.25. For MKWE, the enrichment ratio was ≤ 0.25. For PDNP, the enrichment ratio was ≤ 0.25. With PQPV the enrichment ratio was ≤ 0.25. For INLG, the enrichment ratio was 2.36. With DREC the enrichment ratio was ≤ 0.25. VNMC showed an enrichment ratio of 1.44. AEIN gave an enrichment ratio of 1.09. AEWT was tested, and the enrichment ratio was 22.1. With AIWT the enrichment ratio was ≤ 0.25. For AEAW, the enrichment ratio was ≤ 0.25. AEAI was tested, and the enrichment ratio was 14.2. AEKA was tested, and the enrichment ratio was ≤ 0.25. In the case of AERY, the enrichment ratio is reported as ≤ 0.25. AEYI gave an enrichment ratio of 3.12. AEAY gave an enrichment ratio of 39.2. AEDY was tested, and the enrichment ratio was ≤ 0.25. For AEYM, the enrichment ratio was 3.72.

Reference: a collection of fitness landscapes (doi:10.1126/science.1257360)
